# Test results taken from PubChem BioAssay.
# Values joined by “and” are separate entries in the source; they are usually repeats but may differ in a detail not shown here. Equal values may be shown once. Active and inactive are the calls of the source.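 Rule for the calls, unless noted: active = inhibition at or above 50% relative to wild type and mutant plate controls; inactive = inhibition below 50%.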
# Experiments:
# [1] = inhibitors of TNFa-induced NFkB p65 translocation, primary screen, imaging, HUVEC, MLSMR starter and 10KST1 sets (AID 438;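 active = inhibition above 20% together with a positive visual image hit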;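 note: compound added about 3h40 before a 20 min TNFalpha stimulation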;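 for inhibition: signal is the nuclear over cytoplasmic p65 intensity ratio per well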); settings: HUVEC TNFa-induced p65 nuclear translocation; cell count: measured here: nuclei count (cytotoxicity indicator), at 2.08 µM; inhibition: at 2 µM, stronger effect = higher value, 0% TNFa-plus-vehicle, 100% no-TNFa wells
# [2] = reduction of polyQ htt aggregates in cells – imaging, exon1htt(103Q)mCFP cells, high-content imaging, primary screen (AID 483;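 active = visual image review flags a hit and inhibition of aggregation exceeds 20%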;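 note: compound exposure lasted 3 days before fixation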;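 for nuclei count: percent of the per-plate median nuclei count of sample wells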); settings: exon1htt(103Q)mCFP cell line, aggregate imaging, at 2 µM; inhibition of aggregation: stronger effect = higher value; nuclei count: measured here: cell count, toxicity
# [3] = endothelial E-selectin expression blockers – imaging, HUVEC, immunofluorescence, MLSMR starter and 10KST1 sets, primary screen (AID 487;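 active = visually confirmed hit in the image check and inhibition above 20%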;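 for inhibition: signal is fraction of cell area covered by stained E-selectin grains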;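 for nuclei count: 100% = median nuclei count of all wells on the same plate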); settings: HUVEC TNFalpha-induced E-selectin immunofluorescence imaging, at 2 µM; inhibition: stronger effect = higher value; nuclei count: measured here: cell number, toxicity
# [4] = Primary imaging screen for DUSP6 inhibitors that restore phospho-Erk in transfected HeLa cells, chemical complementation (AID 609;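 active = compounds giving at least 50% inhibition in the cell-based MKP-3 phosphatase rescue imaging test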;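 for inhibition: phospho-Erk level distribution per well compared with pooled transfected vehicle control wells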); settings: HeLa MKP-3 transfected, phospho-Erk imaging KS statistic, at 10 µM, cells stimulated with TPA for 15 min
# [5] = target: Dual specificity protein phosphatase 6 (Homo sapiens) (UniProt Q16828); test: as above; settings: HeLa MKP-3 transfected, phospho-Erk imaging KS statistic; at 10 µM; stronger effect = higher value; cells stimulated with TPA for 15 min
# Sequence of Dual specificity protein phosphatase 6 (Homo sapiens) (Q16828 whole entry, looked up): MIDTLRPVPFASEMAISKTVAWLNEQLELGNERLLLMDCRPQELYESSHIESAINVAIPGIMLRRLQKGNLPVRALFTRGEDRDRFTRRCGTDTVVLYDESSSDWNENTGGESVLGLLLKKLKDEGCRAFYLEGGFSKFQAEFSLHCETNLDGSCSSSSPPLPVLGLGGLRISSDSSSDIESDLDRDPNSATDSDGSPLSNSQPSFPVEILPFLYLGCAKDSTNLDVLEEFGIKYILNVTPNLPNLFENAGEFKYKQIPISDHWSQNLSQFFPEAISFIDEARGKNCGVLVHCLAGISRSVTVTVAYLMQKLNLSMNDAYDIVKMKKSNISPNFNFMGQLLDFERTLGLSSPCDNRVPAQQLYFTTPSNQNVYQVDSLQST
# [6] = target: Voltage-gated potassium channel subunit beta-2 (Rattus norvegicus) (UniProt P62483); test: inhibitors of rat Kvbeta2 reductase activity – biochemical, NADPH fluorescence, primary screen (AID 622;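 active = fluorescence slope higher than the sample average by over 3 SD, cut at about -0.22 in these data, passing the limit was not always enough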;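 note: slope of raw intensity against log time taken from 70 to 1610 s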); settings: recombinant KvBeta, 4-cyanobenzaldehyde reduction, at 10 µM, stronger effect = higher value
# Sequence of Voltage-gated potassium channel subunit beta-2 (Rattus norvegicus) (P62483 whole entry, looked up): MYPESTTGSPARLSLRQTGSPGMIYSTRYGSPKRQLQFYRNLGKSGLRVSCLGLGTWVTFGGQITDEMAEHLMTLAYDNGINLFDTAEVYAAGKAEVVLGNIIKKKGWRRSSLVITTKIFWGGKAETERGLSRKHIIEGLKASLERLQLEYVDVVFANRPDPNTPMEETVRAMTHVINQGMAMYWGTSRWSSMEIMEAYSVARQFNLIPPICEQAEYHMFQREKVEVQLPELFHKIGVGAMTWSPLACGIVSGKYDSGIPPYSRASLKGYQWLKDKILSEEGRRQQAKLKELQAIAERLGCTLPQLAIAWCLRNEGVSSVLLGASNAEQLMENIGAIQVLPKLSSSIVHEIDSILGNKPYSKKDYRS
# [7] = target: Voltage-gated potassium channel subunit beta-2 (Rattus norvegicus) (UniProt P62483); test: enhancers of rat Kvbeta2 NADPH turnover – biochemical, NADPH fluorescence, primary screen (AID 623;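 active = NADPH fluorescence slope more negative than the mean of all samples by about 3 SD, 99.7% confidence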;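 note: fluorescence intensity change per second fitted from 20 to 320 s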); settings: Recombinant KvBeta, NADPH fluorescence decrease slope, 10 min; at 10 µM; stronger effect = lower value
# [8] = target: Alpha-2C adrenergic receptor (Homo sapiens) (UniProt P18825); test: compounds altering alpha2C-coupled GIRK flux – cell-based, HEK293 alpha2C/GIRK1/2, thallium flux, primary screen (AID 624;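 active = fluorescence slope after compound addition differing from the mean of all screened samples at 99.7% confidence, in either direction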;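 note: slope of fluorescence ratio to pre-addition baseline per second over 15 to 24 s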); settings: thallium flux BTC fluorescence, at 10 µM, actives lie on both sides
# Sequence of Alpha-2C adrenergic receptor (Homo sapiens) (P18825 whole entry, looked up): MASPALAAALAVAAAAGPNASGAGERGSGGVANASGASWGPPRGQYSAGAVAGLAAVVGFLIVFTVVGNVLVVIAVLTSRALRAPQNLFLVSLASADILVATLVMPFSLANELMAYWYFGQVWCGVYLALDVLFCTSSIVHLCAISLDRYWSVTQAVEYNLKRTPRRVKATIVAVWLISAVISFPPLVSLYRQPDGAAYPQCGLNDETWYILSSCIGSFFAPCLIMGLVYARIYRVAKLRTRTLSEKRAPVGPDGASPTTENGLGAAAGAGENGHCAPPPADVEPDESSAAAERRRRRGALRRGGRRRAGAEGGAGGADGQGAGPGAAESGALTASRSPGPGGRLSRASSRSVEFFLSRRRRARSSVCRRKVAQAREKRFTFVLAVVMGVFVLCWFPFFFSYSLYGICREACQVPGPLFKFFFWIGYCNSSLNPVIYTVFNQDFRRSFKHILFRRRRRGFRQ
# [9] = inhibitors of larval lipid processing in zebrafish, primary screen, whole organism, PED6 fluorescence, gall bladder and intestine (AID 686;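 active = a full or partial loss of lipid-probe fluorescence in the fish gall bladder, intestine or both, judged by eye; inactive = no fluorescence loss, or compound toxic to the fish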;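 note: larvae 5 to 7 days old with five fish per well; signal comes from phospholipase A2 cleavage of quenched PED6 carried via bile; overnight exposure to compound and PED6 before scoring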); settings: Zebrafish larvae PED6 lipid processing, fluorescence scoring; screened at 20 µM (by protocol)
# [10] = loss of swimming-algae plug formation – whole organism, Chlamydomonas reinhardtii, WT vs cilia-less mutant, absorbance, 96-well, primary screen (AID 463189); settings: Chlamydomonas reinhardtii gravitaxis, OD600 absorbance, 2 days; at 10 µM; stronger effect = higher value;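 note: 0% = wild type cc124 cells in DMSO and 100% = ciliumless bld1 mutant cells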
# [11] = blockers of RIG-like receptor reporter activation – cell-based, Sendai virus stimulus, luciferase, 10K MLSCN set, TLR/RLR signaling modifier project, primary screen (AID 602276;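 active = inhibition at or above 50% at 10 µM; inactive = inhibition below 50%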;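 note: firefly luciferase from ISG56 promoter only with Renilla not read in this screen; 0% = Sendai virus plus DMSO and 100% = medium plus DMSO without virus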); settings: HEK293 RL24 IRF3 luciferase reporter, at 10 µM, stronger effect = higher value
# [12] = TLR3 IRF3 reporter activation blockers – cell-based, poly I:C stimulus, luciferase, 10K MLSCN set, primary screen (AID 602277;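 active = inhibition of the reporter signal at or above 50%; inactive = inhibition below 50%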); settings: HEK293-TLR3 RL24 IRF3 luciferase reporter, at 10 µM, stronger effect = higher value
# [13] = measured here: cell density z-score
# [14] = measured here: nuclear c-Myc green intensity z-score
# [15] = measured here: nuclear pErk red intensity z-score, stronger effect = higher value
SMILES,cell count [1],inhibition [1],inhibition of aggregation [2],nuclei count [2] [%],inhibition [3],nuclei count [3] [%],"z-score [4, 13]","z-score [4, 14]","z-score [4, 15]",inhibition [5],fluorescence slope [6],NADPH fluorescence slope [7],slope [8],outcome [9],inhibition [10],inhibition [11],inhibition [12]
O=C(NCCO)c1cccc2c1C(=O)c1ccccc1-2,511,-13.6% (inactive),9.3% (inactive),91.4,-95.8% (inactive),137,-0.677,1.11,1.88,7.73% (inactive),-0.517 (inactive),-5.1e-05 (inactive),0.00471 (inactive),inactive,31.9% (inactive),4.9% (inactive),-1.91% (inactive)
CCN(CC)c1ncc(C)c(=O)[nH]1,410,-19.3% (inactive),-26.9% (inactive),121,-44.9% (inactive),111,0.304,-0.433,-0.0626,-2.69% (inactive),-0.541 (inactive),-8.2e-05 (inactive),0.00493 (inactive),inactive,31.2% (inactive),22.3% (inactive),22% (inactive)
Cn1nnc2c(sc3nc(N4CCOCC4)c4c(c32)CCCC4)c1=O,611,-5.6% (inactive),21.6% (inactive),109,-120% (inactive),114,3.22,-0.738,-2.88,28.6% (inactive),-0.348 (inactive),-2.4e-05 (inactive),0.00477 (inactive),inactive,-8.88% (inactive),-5.47% (inactive),-2.11% (inactive)
C[C@]12CC[C@@H]3c4ccc(OC(=O)c5ccccc5)cc4CC[C@H]3[C@@H]1CC[C@@H]2O,623,1.2% (inactive),-35.3% (inactive),31.5,-112% (inactive),133,-1.91,0.276,-1.27,-6.41% (inactive),-0.467 (inactive),-8.1e-05 (inactive),0.00784 (inactive),inactive,5.46% (inactive),7.4% (inactive),33.1% (inactive)
CCCOc1cccc(-c2nnc(N)s2)c1,605,-3.6% (inactive),-31.3% (inactive),108,-83.5% (inactive),111,0.352,-0.262,-0.207,-11.5% (inactive),-0.443 (inactive),-5.5e-05 (inactive),0.00934 (inactive),inactive,-3.59% (inactive),-30.1% (inactive),-65.7% (inactive)
CCC(NC(C)C)C(O)c1ccc(O)c(O)c1 (stereo not given),661,-7.3% (inactive),1% (inactive),109,-51.9% (inactive),117,-1.1,-0.395,0.461,7.39% (inactive),-0.492 (inactive),-5.8e-05 (inactive),0.00513 (inactive),inactive,14.5% (inactive) and 0.657% (inactive),13.9% (inactive),39.3% (inactive)
CC(=O)OC(C)C[N+](C)(C)C (stereo not given),551,2.7% (inactive),-10.4% (inactive),93.2,-37.2% (inactive),109,-0.162,0.661,-1.46,5.42% (inactive),-0.469 (inactive),-5.5e-06 (inactive),0.0149 (active),inactive,4.19% (inactive) and 8.31% (inactive),8.52% (inactive),29.7% (inactive)
C[C@]12CC[C@@H]3c4ccc(O)cc4C(=O)C[C@H]3[C@@H]1CC[C@@H]2O,575,-1.5% (inactive),12.4% (inactive),79.9,-48.8% (inactive),123,0.0524,0.457,1.93,10.2% (inactive),-0.47 (inactive),-7.3e-05 (inactive),0.00515 (inactive),inactive,-6.24% (inactive),-0.554% (inactive),18.4% (inactive)
C/C=C(/C(=C/C)c1ccc(O)cc1)c1ccc(O)cc1,603,-14.5% (inactive),10.1% (inactive),112,-76% (inactive),132,-0.991,-0.543,0.777,13.3% (inactive),-0.459 (inactive),-5.4e-05 (inactive),0.00464 (inactive),inactive,25.6% (inactive),8.63% (inactive),33.1% (inactive)
CCCC(=O)N(Cc1cc2ccccc2[nH]c1=O)c1ccccc1OC,429,-16.8% (inactive),-1.6% (inactive),94.8,-133% (inactive),166,1.04,-0.344,-0.503,17.7% (inactive),-0.364 (inactive),-8.5e-06 (inactive),0.00461 (inactive),inactive,27.4% (inactive),12% (inactive),14.8% (inactive)
